Data from PubChem BioAssay AID1347074 (Center for Chemical Genomics, University of Michigan, 2019).
The whole screen tested about 47,000 compounds, of which about 2,800 (6%) were called active. The sample holds actives, similar compounds and a random draw of the others, so the mix is not that of the screen. Cut-off read from the data, not from the text of the source: active = z-score above about 3 (passing the limit was not always enough); inactive = the rest.

Target: Endoribonuclease Dicer (Homo sapiens) (UniProt Q9UPY3)
Sequence (Q9UPY3 whole entry, looked up): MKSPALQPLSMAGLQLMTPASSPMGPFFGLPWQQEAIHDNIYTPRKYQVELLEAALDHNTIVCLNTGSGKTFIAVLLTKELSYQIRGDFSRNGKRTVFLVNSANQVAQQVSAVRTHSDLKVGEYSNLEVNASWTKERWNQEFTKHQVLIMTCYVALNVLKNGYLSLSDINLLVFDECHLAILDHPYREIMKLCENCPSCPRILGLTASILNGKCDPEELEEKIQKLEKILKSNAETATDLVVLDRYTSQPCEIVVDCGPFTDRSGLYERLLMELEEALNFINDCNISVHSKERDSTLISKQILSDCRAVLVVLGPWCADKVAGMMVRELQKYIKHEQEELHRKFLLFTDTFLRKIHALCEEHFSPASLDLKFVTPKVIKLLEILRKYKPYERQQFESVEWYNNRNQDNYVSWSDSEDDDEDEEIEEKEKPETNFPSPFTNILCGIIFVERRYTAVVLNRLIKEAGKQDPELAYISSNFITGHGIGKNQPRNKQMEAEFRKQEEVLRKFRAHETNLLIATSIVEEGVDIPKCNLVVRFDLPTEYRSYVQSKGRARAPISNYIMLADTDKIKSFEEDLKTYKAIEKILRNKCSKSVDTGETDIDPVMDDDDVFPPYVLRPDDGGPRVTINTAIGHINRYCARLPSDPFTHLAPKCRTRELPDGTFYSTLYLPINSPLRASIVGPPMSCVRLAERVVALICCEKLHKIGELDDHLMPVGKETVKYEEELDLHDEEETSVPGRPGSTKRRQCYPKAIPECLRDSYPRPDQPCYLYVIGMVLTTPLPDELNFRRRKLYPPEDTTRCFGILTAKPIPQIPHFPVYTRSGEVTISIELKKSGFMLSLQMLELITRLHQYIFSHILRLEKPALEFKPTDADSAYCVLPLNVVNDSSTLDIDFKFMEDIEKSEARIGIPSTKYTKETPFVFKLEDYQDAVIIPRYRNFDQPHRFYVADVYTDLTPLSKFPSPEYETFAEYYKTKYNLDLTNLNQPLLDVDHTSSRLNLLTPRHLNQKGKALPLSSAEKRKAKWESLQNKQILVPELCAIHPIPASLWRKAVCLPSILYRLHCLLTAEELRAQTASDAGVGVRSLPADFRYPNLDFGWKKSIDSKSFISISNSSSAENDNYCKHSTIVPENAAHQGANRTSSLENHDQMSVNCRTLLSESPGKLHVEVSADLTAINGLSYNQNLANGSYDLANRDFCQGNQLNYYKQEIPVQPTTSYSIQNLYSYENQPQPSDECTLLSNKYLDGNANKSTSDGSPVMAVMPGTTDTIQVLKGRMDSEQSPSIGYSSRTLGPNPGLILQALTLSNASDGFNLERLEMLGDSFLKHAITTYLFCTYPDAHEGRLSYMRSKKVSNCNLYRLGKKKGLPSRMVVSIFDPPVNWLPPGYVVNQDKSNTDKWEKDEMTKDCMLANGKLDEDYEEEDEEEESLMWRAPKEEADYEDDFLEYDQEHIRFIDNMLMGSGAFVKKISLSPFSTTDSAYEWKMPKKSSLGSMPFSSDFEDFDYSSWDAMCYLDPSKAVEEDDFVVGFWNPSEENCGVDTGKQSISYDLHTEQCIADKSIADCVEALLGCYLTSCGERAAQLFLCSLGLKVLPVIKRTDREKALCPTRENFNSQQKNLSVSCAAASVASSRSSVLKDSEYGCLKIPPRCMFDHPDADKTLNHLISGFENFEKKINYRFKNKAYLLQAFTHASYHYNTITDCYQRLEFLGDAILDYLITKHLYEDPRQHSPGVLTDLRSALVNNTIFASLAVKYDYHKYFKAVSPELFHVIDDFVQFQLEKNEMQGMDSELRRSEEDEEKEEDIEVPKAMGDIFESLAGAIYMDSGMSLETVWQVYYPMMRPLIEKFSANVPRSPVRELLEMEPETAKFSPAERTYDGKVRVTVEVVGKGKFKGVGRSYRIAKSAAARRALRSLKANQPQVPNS
Test: inhibitors of Dicer pre-microRNA processing, primary screen, biochemical, cat-ELCCA, chemiluminescence (AID 1347074);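 note: plate controls were vehicle for no effect and no enzyme for full effect; higher signal means more uncleaved substrate so more Dicer inhibition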
Conditions: cat-ELCCA pre-miR-21 Dicer processing, at 25 µM, stronger effect = higher value

Row | SMILES | z-score
1 | Fc1ccc(-n2nnnc2-c2cnc3ccc(Cl)cc3c2-c2ccccc2)cc1 | 0.2 (inactive)
2 | CCOC(=O)c1sc(SC)c2c1-c1ccccc1N(C)S2(=O)=O | -1.61 (inactive)
3 | Nc1cc(-c2ccccc2)nn1-c1ccccc1 | -0.41 (inactive)
4 | CC(=O)Nc1cc(Sc2ccc(C)cc2)c(F)cc1[N+](=O)[O-] | -0.55 (inactive)
5 | Cn1nc(Oc2nc(N3CCCCC3)nc(N3CCCCC3)n2)ccc1=O | 1.65 (inactive)
6 | Cc1cccc(C)c1NC(=S)N1CCc2ccccc2C1 | -2.91 (inactive)
7 | N#Cc1ccc(N2CCN(C(=O)c3cc(-c4ccc(Cl)cc4)oc3C(F)(F)F)CC2)cc1 | 0.32 (inactive)
8 | CCN1C(=O)C2(/C(=C(/O)c3ccc(C)c(F)c3)C(=O)C(=O)N2CCCOC)c2ccccc21 (stereo unspecified) | -0.56 (inactive)
9 | C=CCN(C(=O)c1ccccc1Cl)c1ccccc1C(=O)NCC(=O)OCC | -0.79 (inactive)
10 | COc1ccc(COC(=O)C2=C(C)NC3=C(C(=O)CCC3)C2c2ccc(Br)cc2)cc1 (stereo unspecified) | 0.32 (inactive)
11 | COc1cc(C)c(Cl)cc1S(=O)(=O)n1ccnc1 | -0.35 (inactive)
12 | CCOC(=O)C1=C(C)NC2=C(C(=O)c3ccccc32)C1c1cccc(F)c1 (stereo unspecified) | -1.25 (inactive)
13 | CCCCc1c(COC)nc(-c2ccc(Cl)cc2)[nH]c1=O | 3.16 (active)
14 | Nc1c(C(=O)c2ccc(Cl)cc2)sc2nc(-c3cccs3)cc(C(F)(F)F)c12 | 4.28 (active)
15 | CCOC(=O)c1c(N)sc2c1CC(C)(C)OC2 | -0.32 (inactive)
16 | Cc1ccc(-c2cc3nccc(-c4ccccc4O)n3n2)cc1 | 3.02 (active)
17 | Cc1ccc(S(=O)(=O)Nc2cccc(CCc3ccccn3)c2)cc1 | -0.8 (inactive)
18 | O=C(Oc1ccc2ccccc2c1)c1ccncc1 | 0.81 (inactive)
19 | COc1ccccc1N1CCN(S(=O)(=O)c2ccc(Br)cc2)CC1 | 1.29 (inactive)
20 | N#C/C(=C\N1CCc2ccccc21)C(=O)c1cccc(C(F)(F)F)c1 | -2.08 (inactive)
21 | O=C(c1cccs1)c1nn(-c2ccccc2)c2nc(=O)c(Cc3ccc(Cl)cc3)nn12 | -0.23 (inactive)
22 | O=C(Cn1nc(C(F)(F)F)c2c1CCCC2)Nc1ccc(Cl)cc1 | 1.11 (inactive)
23 | COc1ccc(-c2n[nH]c(=S)n2-c2ccc(Cl)cc2C)cc1 | -1.05 (inactive)
24 | Cc1cn(C(=O)Nc2ccccc2)nc1-c1cccs1 | 1.17 (inactive)
25 | O=C(Nc1ccc2c(c1)OCC1CCCN21)C1=Cc2ccccc2OC1 (stereo unspecified) | 4.37 (active)
26 | CCCCN1C(=O)C2(/C(=C(/O)c3ccc(F)cc3)C(=O)C(=O)N2CCCOC)c2ccccc21 (stereo unspecified) | 2.27 (inactive)
